# Only a selection was taken, and the strongest signals are over-represented in it overall.
# B1: AT3G44510(29) (Arabidopsis thaliana), F4J341 (protein)
# chain: MEEHLQGRIKLHDGRYLAYKERGVPKDDAKFTIVLVHGFGSSKDMNFNVSQELVNEIGIYFVLYDRAGYGESDPNPKRSLKSEAYDVQELADGLEIGSRFYLIGISMGSYTVWSCLKHIPQRLAGVAMVAPVVNFRWPSIPKSLMPKDYRREVAKWSVWIANYFPGLLQWLVTQNMFSTTSMLEKNPVYFNDQDIEVLKHIKGFPMLTKEKLRERGVFGTLRSDFLVAFGDWDFDPADLPDPSLSGPEKGSSSVHIWQGYEDKVMPFQLQRCLCRKLPWIRYHEVPKGGHLIVHYDGICDAILKSLLLGEDLPMYKPKAVITEPA
# Experiments:
# Test in all cases: glycan array binding signal (z-score within array); higher = stronger binding
# Settings in all cases: glycan notation: IUPAC condensed, linker removed
# [1] = molecular target: Fuc(a1-2)Gal(b1-3)GlcNAc
# How it was run: (§1)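 From the Consortium for Functional Glycomics database, 3228 arrays were curated, keeping only those whose protein sequence was available. Binding is given as a within-array Z-score averaged across arrays sharing a protein sequence and across linkers. Negative Z-scores can be read as non-binding.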
# [2] = molecular target: Fuc(a1-2)Gal(b1-3)[Fuc(a1-4)]GlcNAc(b1-3)[Gal(b1-4)GlcNAc(b1-6)]Gal(b1-4)Glc
# How it was run: as §1
# [3] = molecular target: Fuc(a1-2)Gal(b1-4)GlcNAc(b1-6)GalNAc
# How it was run: as §1
# [4] = molecular target: Fuc(a1-2)Gal(b1-4)[Fuc(a1-3)]GlcNAc
# How it was run: as §1
# [5] = molecular target: Fuc(a1-2)Gal(b1-4)[Fuc(a1-3)]GlcNAc(b1-2)Man(a1-3)[Fuc(a1-2)Gal(b1-4)[Fuc(a1-3)]GlcNAc(b1-2)Man(a1-6)]Man(b1-4)GlcNAc(b1-4)[Fuc(a1-6)]GlcNAc
# How it was run: as §1
# [6] = molecular target: Fuc(a1-2)Gal(b1-4)[Fuc(a1-3)]GlcNAc(b1-3)Gal(b1-4)[Fuc(a1-3)]GlcNAc
# How it was run: as §1
# [7] = molecular target: Fuc(a1-2)Gal3S(b1-4)GlcNAc
# How it was run: as §1
# [8] = molecular target: Fuc(a1-2)[Gal(a1-3)]Gal
# How it was run: as §1
# [9] = molecular target: Fuc(a1-2)[Gal(a1-3)]Gal(b1-4)GlcNAc(b1-2)Man(a1-3)[Fuc(a1-2)[Gal(a1-3)]Gal(b1-4)GlcNAc(b1-2)Man(a1-6)]Man(b1-4)GlcNAc(b1-4)[Fuc(a1-6)]GlcNAc
# How it was run: as §1
# [10] = molecular target: Fuc(a1-2)[GalNAc(a1-3)]Gal(b1-3)GalNAc(b1-3)Gal(a1-4)Gal(b1-4)Glc
# How it was run: as §1
# [11] = molecular target: Fuc(a1-2)[GalNAc(a1-3)]Gal(b1-3)GlcNAc(b1-2)Man(a1-3)[Fuc(a1-2)[GalNAc(a1-3)]Gal(b1-3)GlcNAc(b1-2)Man(a1-6)]Man(b1-4)GlcNAc(b1-4)[Fuc(a1-6)]GlcNAc
# How it was run: as §1
# [12] = molecular target: Fuc(a1-2)[GalNAc(a1-3)]Gal(b1-4)[Fuc(a1-3)]GlcNAc
# How it was run: as §1
# [13] = molecular target: Fuc(a1-2)[GalNAc(a1-3)]Gal(b1-4)[Fuc(a1-3)]GlcNAc(b1-3)GalNAc
# How it was run: as §1
# [14] = molecular target: Fuc(a1-3)[GalNAc(b1-4)]GlcNAc6S
# How it was run: as §1
# [15] = molecular target: Gal(a1-3)Gal(b1-4)Glc
# How it was run: as §1
# [16] = molecular target: Gal(a1-3)GalNAc
# How it was run: as §1
# [17] = molecular target: Gal(a1-3)[Gal(a1-4)]Gal(b1-4)GlcNAc
# How it was run: as §1
# [18] = molecular target: Gal(a1-4)Gal(b1-4)Glc
# How it was run: as §1
# [19] = molecular target: Gal(a1-4)Gal(b1-4)GlcNAc(b1-3)Gal(b1-4)Glc
# How it was run: as §1
# [20] = molecular target: Gal(b1-3)GlcNAc
# How it was run: as §1
# [21] = molecular target: Gal(b1-3)[Fuc(a1-4)]GlcNAc(b1-3)Gal(b1-3)[Fuc(a1-4)]GlcNAc
# How it was run: as §1
# [22] = molecular target: Gal(b1-4)GlcNAc(a1-6)Gal(b1-4)GlcNAc
# How it was run: as §1
# [23] = molecular target: Gal(b1-4)GlcNAc(b1-2)Man(a1-3)[Gal(b1-4)GlcNAc(b1-2)Man(a1-6)]Man(b1-4)GlcNAc(b1-4)GlcNAc
# How it was run: as §1
# [24] = molecular target: Gal(b1-4)GlcNAc(b1-2)[Gal(b1-4)GlcNAc(b1-6)]Man(a1-6)[GlcNAc(b1-4)][Gal(b1-4)GlcNAc(b1-2)[Gal(b1-4)GlcNAc(b1-4)]Man(a1-3)]Man(b1-4)GlcNAc(b1-4)[Fuc(a1-6)]GlcNAc
# How it was run: as §1
# [25] = molecular target: Gal(b1-4)GlcNAc(b1-3)Gal(b1-3)GlcNAc
# How it was run: as §1
# [26] = molecular target: Gal(b1-4)GlcNAc(b1-3)Gal(b1-4)GlcNAc(b1-2)[Gal(b1-4)GlcNAc(b1-3)Gal(b1-4)GlcNAc(b1-6)]Man(a1-6)[Gal(b1-4)GlcNAc(b1-3)Gal(b1-4)GlcNAc(b1-2)Man(a1-3)]Man(b1-4)GlcNAc(b1-4)[Fuc(a1-6)]GlcNAc
# How it was run: as §1
# [27] = molecular target: Gal6S(b1-4)Glc
# How it was run: as §1
# [28] = molecular target: GalNAc(a1-3)GalNAc(b1-3)Gal(a1-4)Gal(b1-4)Glc
# How it was run: as §1
# [29] = molecular target: GalNAc(b1-3)Gal(a1-4)Gal(b1-4)GlcNAc
# How it was run: as §1
# [30] = molecular target: GalNAc(b1-3)Gal(a1-6)Gal(b1-4)Glc
# How it was run: as §1
# [31] = molecular target: GalNAc(b1-3)GlcNAc
# How it was run: as §1
# [32] = molecular target: GalNAc(b1-4)GlcNAc
# How it was run: as §1
# [33] = molecular target: GalNAc4S6S(b1-4)GlcNAc
# How it was run: as §1
# [34] = molecular target: GlcA(b1-3)Gal
# How it was run: as §1
# [35] = molecular target: GlcA(b1-6)Gal
# How it was run: as §1
# [36] = molecular target: GlcNAc(a1-4)Gal(b1-4)GlcNAc(b1-3)Gal(b1-4)Glc
# How it was run: as §1
# [37] = molecular target: GlcNAc(a1-4)Gal(b1-4)GlcNAc(b1-3)Gal(b1-4)[Fuc(a1-3)]GlcNAc(b1-3)Gal(b1-4)[Fuc(a1-3)]GlcNAc
# How it was run: as §1
# [38] = molecular target: GlcNAc(b1-3)Gal(b1-4)GlcNAc
# How it was run: as §1
# [39] = molecular target: GlcNAc(b1-3)Gal(b1-4)GlcNAc(b1-2)[GlcNAc(b1-3)Gal(b1-4)GlcNAc(b1-6)]Man(a1-6)[GlcNAc(b1-3)Gal(b1-4)GlcNAc(b1-2)Man(a1-3)]Man(b1-4)GlcNAc(b1-4)GlcNAc
# How it was run: as §1
# [40] = molecular target: Man(a1-2)Man(a1-6)[Man(a1-3)]Man(a1-6)[Man(a1-2)Man(a1-2)Man(a1-3)]Man
# How it was run: as §1
# [41] = molecular target: Neu5Ac(a2-3)Gal(b1-3)GlcNAc(b1-3)Gal(b1-3)GlcNAc
# How it was run: as §1
# [42] = molecular target: Neu5Ac(a2-3)Gal(b1-3)[Fuc(a1-4)]GlcNAc
# How it was run: as §1
# [43] = molecular target: Neu5Ac(a2-3)Gal(b1-4)GlcNAc(b1-2)Man(a1-3)[Neu5Ac(a2-6)Gal(b1-4)GlcNAc(b1-2)Man(a1-6)]Man(b1-4)GlcNAc(b1-4)GlcNAc
# How it was run: as §1
# [44] = molecular target: Neu5Ac(a2-3)Gal(b1-4)GlcNAc(b1-3)Gal(b1-4)GlcNAc(b1-6)[Gal(b1-3)]GalNAc
# How it was run: as §1
# [45] = molecular target: Neu5Ac(a2-3)Gal(b1-4)[Fuc(a1-3)]GlcNAc(b1-3)Gal
# How it was run: as §1
# [46] = molecular target: Neu5Ac(a2-3)Gal(b1-4)[Fuc(a1-3)]GlcNAc6S
# How it was run: as §1
# [47] = molecular target: Neu5Ac(a2-6)Gal(b1-4)GlcNAc(b1-2)[Neu5Ac(a2-6)Gal(b1-4)GlcNAc(b1-4)]Man(a1-3)[GlcNAc(b1-4)][Neu5Ac(a2-6)Gal(b1-4)GlcNAc(b1-2)[Neu5Ac(a2-6)Gal(b1-4)GlcNAc(b1-6)]Man(a1-6)]Man(b1-4)GlcNAc(b1-4)GlcNAc
# How it was run: as §1
# [48] = molecular target: Neu5Ac(a2-6)Gal(b1-4)GlcNAc(b1-3)Gal(b1-4)GlcNAc(b1-3)Gal(b1-4)GlcNAc(b1-2)Man(a1-3)[Neu5Ac(a2-6)Gal(b1-4)GlcNAc(b1-3)Gal(b1-4)GlcNAc(b1-3)Gal(b1-4)GlcNAc(b1-2)Man(a1-6)]GalNAc
# How it was run: as §1
# [49] = molecular target: Neu5Gc(a2-8)Neu5Gc(a2-3)Gal(b1-4)GlcNAc(b1-3)Gal(b1-4)GlcNAc
# How it was run: as §1
binder,measurement,setting,value
B1,glycan array binding signal (z-score),[1],0.123
same,glycan array binding signal (z-score),[2],0.203
same,glycan array binding signal (z-score),[3],-0.731
same,glycan array binding signal (z-score),[4],-0.381
same,glycan array binding signal (z-score),[5],-0.458
same,glycan array binding signal (z-score),[6],-0.951
same,glycan array binding signal (z-score),[7],3.33
same,glycan array binding signal (z-score),[8],2.08
same,glycan array binding signal (z-score),[9],-0.079
same,glycan array binding signal (z-score),[10],-0.123
same,glycan array binding signal (z-score),[11],-0.313
same,glycan array binding signal (z-score),[12],-0.818
same,glycan array binding signal (z-score),[13],6.03
same,glycan array binding signal (z-score),[14],-0.561
same,glycan array binding signal (z-score),[15],-0.538
same,glycan array binding signal (z-score),[16],2.52
same,glycan array binding signal (z-score),[17],7.13
same,glycan array binding signal (z-score),[18],3.6
same,glycan array binding signal (z-score),[19],-0.481
same,glycan array binding signal (z-score),[20],-0.484
same,glycan array binding signal (z-score),[21],-0.685
same,glycan array binding signal (z-score),[22],-0.378
same,glycan array binding signal (z-score),[23],-0.419
same,glycan array binding signal (z-score),[24],-0.121
same,glycan array binding signal (z-score),[25],-0.443
same,glycan array binding signal (z-score),[26],-0.519
same,glycan array binding signal (z-score),[27],-0.234
same,glycan array binding signal (z-score),[28],-0.476
same,glycan array binding signal (z-score),[29],3.41
same,glycan array binding signal (z-score),[30],-0.353
same,glycan array binding signal (z-score),[31],-0.421
same,glycan array binding signal (z-score),[32],9.27
same,glycan array binding signal (z-score),[33],-0.488
same,glycan array binding signal (z-score),[34],1.18
same,glycan array binding signal (z-score),[35],0.079
same,glycan array binding signal (z-score),[36],0.232
same,glycan array binding signal (z-score),[37],1.31
same,glycan array binding signal (z-score),[38],0.6
same,glycan array binding signal (z-score),[39],2.5
same,glycan array binding signal (z-score),[40],-0.613
same,glycan array binding signal (z-score),[41],-0.556
same,glycan array binding signal (z-score),[42],-0.723
same,glycan array binding signal (z-score),[43],2.04
same,glycan array binding signal (z-score),[44],-0.343
same,glycan array binding signal (z-score),[45],-0.706
same,glycan array binding signal (z-score),[46],0.419
same,glycan array binding signal (z-score),[47],-0.785
same,glycan array binding signal (z-score),[48],2.59
same,glycan array binding signal (z-score),[49],0.206

# — the supplement of paper PMC8728848
